According to PubChem BioAssay AID1159580 (chemical genetic matrix, 2015):
Screen size: about 5,500 compounds; about 2,000 (36%) were called active. Roughly 18% stayed inconclusive and do not appear here. No stated cut-off is given here; in the data, active means normalized growth mostly below about 0.91 (no sharp cut-off); inconclusive means no clear call, values can overlap the other calls; inactive means mostly above about 0.92. Some of the results follow.

Assay: chemical genetic growth profiling, strain panel (AID 1159580);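 further: tested at 20 µM; growth read once vehicle control cultures reached saturation at 30 °C; 1 = growth at the plate median or of vehicle wells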
Details: S. cerevisiae deletion strains, growth OD

Measured: normalized growth

CC(=O)O[C@@H]1CC2C(C)(C)C=CC(=O)[C@]2(C)C2CC[C@@]3(C)[C@H](c4ccoc4)OC(=O)C4OC43[C@@]21C (some centres not stated)
inactive: locus YAL021C, strain ccr4, stronger effect = lower value 0.985 | locus YAL026C, strain drs2, stronger effect = lower value 1 | locus YAL030W, strain snc1, stronger effect = lower value 0.999 | locus YBL061C, strain skt5, stronger effect = lower value 1 | locus YBR009C, strain hhf1, stronger effect = lower value 1 | locus YBR021W, strain FUR4, stronger effect = lower value 1.04 | locus YBR023C, strain chs3, stronger effect = lower value 0.988 | locus YBR171W, strain sec66, stronger effect = lower value 1.01 | locus YBR229C, strain ROT2, stronger effect = lower value 1.01 | locus YBR231C, strain swc5, stronger effect = lower value 1.01 | locus YBR279W, strain paf1, stronger effect = lower value 1 | locus YCL011C, strain gbp2, stronger effect = lower value 0.998 | locus YCL016C, strain dcc1, stronger effect = lower value 1 | locus YCL029C, strain bik1, stronger effect = lower value 1 | locus YCL061C, strain MRC1, stronger effect = lower value 0.998 | locus YCL069W, strain vba3, stronger effect = lower value 0.992 | locus YCR088W, strain abp1, stronger effect = lower value 0.994 | locus YDL005C, strain med2, stronger effect = lower value 0.987 | locus YDL035C, strain GPR1, stronger effect = lower value 1.03 | locus YDL040C, strain nat1, stronger effect = lower value 0.986 | locus YDL074C, strain BRE1, stronger effect = lower value 1.03 | locus YDL101C, strain DUN1, stronger effect = lower value 1.01 | locus YDL134C, strain PPH21, stronger effect = lower value 1.02 | locus YDL185W, strain tfp1, stronger effect = lower value 0.984 | locus YDL192W, strain arf1, stronger effect = lower value 1 | locus YDR001C, strain nth1, stronger effect = lower value 0.995 | locus YDR069C, strain doa4, stronger effect = lower value 0.985 | locus YDR101C, strain arx1, stronger effect = lower value 1 | locus YDR137W, strain rgp1, stronger effect = lower value 0.974 | locus YDR159W, strain sac3, stronger effect = lower value 0.988 | locus YDR162C, strain NBP2, stronger effect = lower value 1.04 | locus YDR195W, strain ref2 1 | locus YDR297W, strain sur2, stronger effect = lower value 0.994 | locus YDR318W, strain mcm21, stronger effect = lower value 1.01 | locus YDR334W, strain swr1, stronger effect = lower value 1.01 | locus YDR335W, strain msn5, stronger effect = lower value 0.997 | locus YDR388W, stronger effect = lower value 1 | locus YDR392W, strain spt3, stronger effect = lower value 0.963 | locus YDR502C, strain sam2, stronger effect = lower value 0.991 | locus YEL003W, strain gim4, stronger effect = lower value 0.984 | locus YEL037C, strain rad23, stronger effect = lower value 0.998 | locus YEL061C, strain CIN8 (second series), stronger effect = lower value 0.995 | locus YER015W, strain faa2, stronger effect = lower value 1 | locus YER016W, strain bim1, stronger effect = lower value 0.993 | locus YER110C, stronger effect = lower value 1 | locus YER111C, strain swi4, stronger effect = lower value 1 | locus YER155C, strain BEM2 (second series), stronger effect = lower value 0.996 | locus YER155C, strain BEM2, stronger effect = lower value 1.01 | locus YER167W, strain BCK2, stronger effect = lower value 1.03 | locus YFR010W, strain ubp6, stronger effect = lower value 1.04 | locus YGL078C, strain dbp3, stronger effect = lower value 0.986 | locus YGL086W, strain mad1, stronger effect = lower value 1 | locus YGL167C, strain pmr1, stronger effect = lower value 0.991 | locus YGL173C, strain kem1, stronger effect = lower value 0.996 | locus YGL227W, strain vid30, stronger effect = lower value 0.992 | locus YGL240W, strain doc1, stronger effect = lower value 0.983 | locus YGL248W, strain PDE1, stronger effect = lower value 1.02 | locus YGL253W, strain hxk2, stronger effect = lower value 0.977 | locus YGR135W, strain pre9, stronger effect = lower value 0.987 | locus YGR229C, strain SMI1, stronger effect = lower value 1.04 | locus YGR252W, strain gcn5, stronger effect = lower value 0.994 | locus YHR013C, strain ard1, stronger effect = lower value 1.01 | locus YHR027C, strain rpn1, stronger effect = lower value 1 | locus YHR030C, strain SLT2, stronger effect = lower value 1.01 | locus YHR079C, strain IRE1 (second series), stronger effect = lower value 1 | locus YHR094C, strain hxt1, stronger effect = lower value 0.995 | locus YHR129C, strain ARP1, stronger effect = lower value 1.02 | locus YHR142W, strain chs7, stronger effect = lower value 0.987 | locus YHR200W, strain rpn10, stronger effect = lower value 0.998 | locus YIL066C, strain RNR3, stronger effect = lower value 1.02 | locus YIL073C, strain SPO22, stronger effect = lower value 1.03 | locus YIL125W, strain kgd1, stronger effect = lower value 1.01 | locus YIR030C, strain dcg1, stronger effect = lower value 0.996 | locus YJL092W, strain hpr5, stronger effect = lower value 1 | locus YJL095W, strain BCK1 (second series), stronger effect = lower value 1 | locus YJL095W, strain BCK1, stronger effect = lower value 1.01 | locus YJL115W, strain asf1, stronger effect = lower value 1 | locus YJL129C, strain trk1, stronger effect = lower value 0.994 | locus YJL134W, strain LCB3, stronger effect = lower value 1.01 | locus YJL154C, strain vps35, stronger effect = lower value 0.999 | locus YJL164C, strain tpk1, stronger effect = lower value 0.996 | locus YJL166W, strain qcr8, stronger effect = lower value 0.992 | locus YJL168C, strain set2, stronger effect = lower value 1 | locus YJL187C, strain SWE1 (second series), stronger effect = lower value 1.01 | locus YJL187C, strain SWE1, stronger effect = lower value 1 | locus YJR043C, strain POL32, stronger effect = lower value 1.03 | locus YJR075W, strain HOC1, stronger effect = lower value 1.02 | locus YKL068W, stronger effect = lower value 1 | locus YKL085W, strain MDH1 (second series), stronger effect = lower value 1 | locus YKL085W, strain MDH1, stronger effect = lower value 1 | locus YKL160W, strain elf1, stronger effect = lower value 0.997 | locus YKL190W, strain CNB1, stronger effect = lower value 1.02 | locus YKR001C, strain vps1, stronger effect = lower value 1 | locus YKR026C, strain gcn3, stronger effect = lower value 0.996 | locus YKR091W, strain srl3, stronger effect = lower value 1 | locus YLL001W, strain dnm1, stronger effect = lower value 1.01 | locus YLL026W, stronger effect = lower value 1 | locus YLL041C, strain sdh2, stronger effect = lower value 1 | locus YLR027C, strain aat2, stronger effect = lower value 0.997 | locus YLR039C, strain RIC1, stronger effect = lower value 1.05 | locus YLR058C, strain SHM2, stronger effect = lower value 1.03 | locus YLR102C, strain apc9, stronger effect = lower value 0.998 | locus YLR221C, strain rsa3, stronger effect = lower value 0.991 | locus YLR258W, strain gsy2, stronger effect = lower value 0.984 | locus YLR262C, strain YPT6 (second series), stronger effect = lower value 1 | locus YLR262C, strain YPT6, stronger effect = lower value 1.09 | locus YLR268W, strain sec22, stronger effect = lower value 1 | locus YLR320W, strain mms22, stronger effect = lower value 0.999 | locus YLR330W, strain CHS5, stronger effect = lower value 1.01 | locus YLR342W, strain FKS1 (second series), stronger effect = lower value 0.989 | locus YLR342W, strain FKS1, stronger effect = lower value 1 | locus YLR357W, strain rsc2, stronger effect = lower value 1.02 | locus YLR370C, strain arc18, stronger effect = lower value 0.999 | locus YLR371W, strain rom2, stronger effect = lower value 1.01 | locus YLR384C, strain iki3, stronger effect = lower value 1.01 | locus YLR418C, strain cdc73, stronger effect = lower value 0.973 | locus YML016C, strain PPZ1, stronger effect = lower value 1.02 | locus YML032C, strain rad52, stronger effect = lower value 1 | locus YML120C, strain ndi1, stronger effect = lower value 1 | locus YML124C, strain tub3, stronger effect = lower value 1 | locus YMR058W, strain fet3, stronger effect = lower value 1 | locus YMR078C, strain ctf18, stronger effect = lower value 0.985 | locus YMR125W, strain sto1, stronger effect = lower value 0.999 | locus YMR129W, stronger effect = lower value 0.99 | locus YMR205C, strain PFK2, stronger effect = lower value 0.996 | locus YMR223W, strain ubp8, stronger effect = lower value 0.997 | locus YMR231W, strain pep5, stronger effect = lower value 0.973 | locus YMR307W, strain GAS1, stronger effect = lower value 1.02 | locus YNL067W, strain RPL9B, stronger effect = lower value 1.02 | locus YNL071W, strain lat1, stronger effect = lower value 0.994 | locus YNL128W, strain TEP1, stronger effect = lower value 1.02 | locus YNL209W, strain ssb2, stronger effect = lower value 1.01 | locus YNL233W, strain BNI4, stronger effect = lower value 1.02 | locus YNL248C, strain rpa49, stronger effect = lower value 1.01 | locus YNL250W, strain rad50, stronger effect = lower value 0.989 | locus YNL271C, strain bni1, stronger effect = lower value 1 | locus YNL298W, strain CLA4, stronger effect = lower value 0.998 | locus YNL307C, strain MCK1, stronger effect = lower value 0.993 | locus YNL322C, strain KRE1 (second series), stronger effect = lower value 1 | locus YNR049C, strain mso1, stronger effect = lower value 1 | locus YNR052C, strain pop2, stronger effect = lower value 1 | locus YOL012C, strain htz1 0.75 | locus YOL147C, strain pex11, stronger effect = lower value 0.995 | locus YOR001W, strain rrp6, stronger effect = lower value 0.995 | locus YOR061W, strain CKA2, stronger effect = lower value 1.02 | locus YOR069W, strain VPS5, stronger effect = lower value 1.01 | locus YOR070C, strain gyp1, stronger effect = lower value 0.998 | locus YOR080W, strain dia2, stronger effect = lower value 0.993 | locus YOR083W, strain WHI5, stronger effect = lower value 1 | locus YOR106W, strain vam3, stronger effect = lower value 1.01 | locus YOR136W, strain idh2, stronger effect = lower value 1 | locus YOR144C, strain elg1, stronger effect = lower value 1.01 | locus YOR184W, strain ser1, stronger effect = lower value 1.01 | locus YOR265W, strain rbl2, stronger effect = lower value 0.997 | locus YOR270C, strain vph1, stronger effect = lower value 0.956 | locus YOR290C, strain snf2, stronger effect = lower value 0.968 | locus YOR316C, strain cot1, stronger effect = lower value 0.993 | locus YPL051W, strain arl3, stronger effect = lower value 1.03 | locus YPL055C, strain LGE1, stronger effect = lower value 1.03 | locus YPL078C, strain atp4, stronger effect = lower value 0.983 | locus YPL106C, strain sse1, stronger effect = lower value 1.02 | locus YPL240C, strain hsp82, stronger effect = lower value 0.998 | locus YPR119W, strain clb2, stronger effect = lower value 0.998 | locus YPR141C, strain kar3, stronger effect = lower value 0.998 | locus YPR163C, strain tif3, stronger effect = lower value 1.01 | locus YPR167C, strain met16, stronger effect = lower value 0.997 | strain wtn01, stronger effect = lower value 1.01
